Rows were chosen to be rich in hits. Some 4.2% of all compounds tested hit in one or more screens of this group.
Pol III holo inh = DNA polymerase III holoenzyme inhibition | reconstituted DNA polymerase III holoenzyme replication, biochemical | Potency, µM (titrated, usually from 57.1 µM), for inactives: at the top dose activity change, negative = inhibition | 0.25% of 71,000 active; further: potency means the concentration at half of the fitted maximal effect; on the % scale 0 is the no-effect control and ±100 the full control effect
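Reconstituted *E. coli* holoenzyme (0.35 nM Pol III, 1 nM beta, 154 nM SSB, 2 nM primase) was preincubated with compound for 15 min at RT. Synthesis on 1.4 nM ssM13Gori ran 35 min, then was stopped with PicoGreen/EDTA and read as dsDNA fluorescence.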
ALOX15 inhib = inhibitors of human 15-lipoxygenase (ALOX15); P16050; purified 15hLO-1, xylenol orange hydroperoxide absorbance; Potency, µM (highest dose often 57.1 µM), without a hit: at the highest dose activity change, negative = inhibition, actives largely listed as inhibitors; 1.4% of 74,000 active; AID 887; further: potency means the concentration at half of the fitted maximal effect; on the % scale 0 is the no-effect control and ±100 the full control effect; nearly all actives have a fitted effect of over 55% in size
Target sequence (P16050 whole entry, looked up): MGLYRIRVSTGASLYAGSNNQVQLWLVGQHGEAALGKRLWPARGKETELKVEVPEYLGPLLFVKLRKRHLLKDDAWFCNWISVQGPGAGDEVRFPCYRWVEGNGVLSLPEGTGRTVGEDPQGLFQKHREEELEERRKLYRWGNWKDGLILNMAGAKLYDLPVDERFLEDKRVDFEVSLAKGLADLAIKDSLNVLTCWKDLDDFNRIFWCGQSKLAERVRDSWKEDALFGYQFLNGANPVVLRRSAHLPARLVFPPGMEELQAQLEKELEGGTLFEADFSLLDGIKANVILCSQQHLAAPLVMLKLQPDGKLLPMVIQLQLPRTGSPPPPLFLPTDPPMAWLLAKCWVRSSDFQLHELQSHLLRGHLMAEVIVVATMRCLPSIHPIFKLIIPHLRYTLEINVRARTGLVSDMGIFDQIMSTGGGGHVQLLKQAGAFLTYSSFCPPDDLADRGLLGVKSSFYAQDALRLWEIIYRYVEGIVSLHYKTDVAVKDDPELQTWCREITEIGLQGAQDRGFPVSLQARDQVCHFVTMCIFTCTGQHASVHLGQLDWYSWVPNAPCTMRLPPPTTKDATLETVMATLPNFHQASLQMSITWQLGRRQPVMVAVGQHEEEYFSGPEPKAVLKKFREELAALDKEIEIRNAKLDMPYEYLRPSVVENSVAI
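Hydroperoxide formed from arachidonic acid (50 uM) by purified human 15hLO-1 (40 nM) oxidizes ferrous iron, and the ferric-xylenol orange complex is read at 573 versus 405 nm. Compounds were preincubated 15 min; reaction ran 6 min at room temperature.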
Hsp90 Hop PPI = changes Hsp90-Hop TPR2A binding signal, up or down; Potency, µM (titrated, usually from 57 µM), for inactives: at the top dose activity change, negative = inhibition; 0.44% of 71,000 active; AID 595; AlphaScreen TPR2A-His6 binding biotin-Hsp90 C-terminal peptide; active means well fitted curve in either direction with a large enough effect; inconclusive means small, poorly fitted or top-dose-only effect, or another doubt; further: potency means the concentration at half of the fitted maximal effect; on the % scale 0 is the no-effect control and ±100 the full control effect
TsaE inh = displaces an ADP probe from E. coli YjeE (TsaE) | 0.05% of 71,000 active | purified YjeE enzyme, qHTS inhibition assay | Potency, µM | P0AF67 | AID 605
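Purified YjeE (10 uM) with BODIPY Texas Red-labeled ADP probe (2 uM); compounds pin-transferred, 15 min at room temperature. Binding inhibition read as decreased fluorescence polarization; ADP titration as control.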
ERK AVP block = blocks ERK signaling stimulated by vasopressin; Potency, µM (titrated, usually from 57.5 µM), for the others: at the highest dose activity, negative = inhibition, most hits filed as inhibitors; 0.99% of 72,000 active; HEK293-V1b, vasopressin-stimulated pERK AlphaScreen; further: potency means the concentration at half of the fitted maximal effect; on the % scale 0 is the no-effect control and ±100 the full control effect; nearly all actives have a fitted effect of over 55% in size
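HEK293 cells stably expressing V1b receptor, seeded overnight in 1% FBS, were treated with compounds for 30 min at 37C, then stimulated 5 min with 25 nM vasopressin; phospho-ERK read by AlphaScreen SureFire after lysis.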
Tau filament bind = binds recombinant human tau filaments; AID 596; recombinant tau filaments, thioflavin S fluorescence, 15 h; filaments grown with octadecylsulfate alongside compound; Potency, µM (doses to about 57.1 µM), for the others: at the top dose activity change, negative = inhibition; 2% of 71,000 active;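 further: potency means the concentration at half of the fitted maximal effect; on the % scale 0 is the no-effect control and ±100 the full control effect; actives lower thioflavin S fluorescence by blocking filaments or displacing dye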
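Recombinant tau protein (human, 1 uM final) plus 30 uM ODS in HEPES pH 7.4 with NaCl, DTT and thioflavine S. Compound present from the start; fluorescence at 510 nm after 15 h, 37 C.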
* marks the source's active call; other numbers are inactive results; i = inactive; ? = inconclusive; . = no result shown; [ ] = dose if it differs, or a comment. Unless noted, the call rests on the fitted dose curve; in most records, active means well fitted curve in the direction sought with a large enough effect; inconclusive means small, poorly fitted or top-dose-only effect, or another doubt; inactive means no such curve, though single readings can be large; an effect the other way counts as inactive or inconclusive.

SMILES | Pol III holo inh | ALOX15 inhib | Hsp90 Hop PPI | TsaE inh | ERK AVP block | Tau filament bind
CNNCc1ccc(C(=O)NC(C)C)cc1 | -8%[25.6 µM] | 7.9µM* | -3%[26 µM] | i | 16%[25.7 µM] | -10%[25.6 µM]
Clc1cccc(-c2nnc(SCc3nc4ccccc4[nH]3)n2Cc2ccco2)c1 | -6% | 10% | -8% | i | ? | -26%
O=c1[nH]c2c(cc1CNCCN1CCOCC1)c(-c1cccc(F)c1)nn2-c1ccccc1 | -7% | 0.032µM* | ? | i | -8% | ?
CCCn1c(C)nc2c(NC3CCN(Cc4ccccc4)CC3)nc(C)nc21 | -3% | -8% | -1% | i | 16% | -7%
CCOC(=O)CNC(=O)CSc1ncnc2c1cnn2-c1ccc(C)cc1 | -3% | 16% | 1% | i | 7.9µM* | 8%
O=C(O)c1ccccc1[N+](=O)[O-] | 0% | -2% | -5% | i | 9% | -2%
COC(=O)c1ccccc1NC(=O)c1ccc2c(c1)C(=O)N(Cc1ccco1)C2=O | 1% | -1% | -3% | i | -7% | 61%
S=C(c1ccc(-c2cccc(Cl)c2)o1)N1CCOCC1 | -2% | ? | -30% | i | ? | 16µM*
CC(C)(C)c1ccc(S(=O)(=O)/C=C\C#N)cc1 | -8% | -8% | 4% | ? | 32µM* | 24%
COCC(C)NC(=O)c1ccc(N(C)C)cc1 (stereo not drawn) | 1%[11.4 µM] | 7%[11.4 µM] | -3%[11 µM] | i | -10% | 0%[11.4 µM]
CCOC(=O)Nc1ccc(NS(=O)(=O)c2ccc(C)cc2)cc1 | 0% | -23% | -1% | i | -30% | 1%
COc1ccc(N2CCN(c3nc(=S)n(-c4ccccc4)c(C)c3C(C)=O)CC2)cc1 | 0% | 16µM* | -18% | i | ? | 5µM*
CC(=O)N1CCc2cc(S(=O)(=O)NCCC(=O)Nc3ccc4c(c3)OCCO4)ccc21 | -3% | -4% | -14% | i | 11% | 3%
CN1CCN(c2ccc3nc(-c4ccc5nc(-c6ccc(O)cc6)[nH]c5c4)[nH]c3c2)CC1 | 2µM* | 28%[11.4 µM] | -4%[11 µM] | i | 1%[11.5 µM] | 53%[11.4 µM]
COc1ccccc1CNC(=O)c1cc2sccc2n1C | -5% | -7% | -8% | i | 37% | 2%
Oc1ccc(-c2nc3ncccn3c2Nc2ccc3c(c2)OCO3)cc1 | 0% | 10µM* | -30% | i | ? | -26%
COc1ccc(-c2cc(=O)c3cc(OC)ccc3o2)cc1 | . | -3% | . | . | 7% | .
CCN(CC)CCNCc1ccc(-c2ccc(Cl)cc2)o1 | 1% | -4% | -9% | i | -3% | -25%
CCOc1ccc(NC2c3ccccc3C(=O)N2Cc2ccco2)cc1 (stereo not drawn) | -4% | -12% | -29% | i | ? | 16µM*
COc1ccc(OC)c(NC2c3ccccc3C(=O)N2Cc2ccc3c(c2)OCO3)c1 (stereo not drawn) | -3% | -13% | 0%[2.3 µM] | i | -5% | 20µM*
COc1cccc(C2=NC(C)(C)NC(c3ccccc3O)C2)c1 (stereo not drawn) | -3% | 32µM* | -5% | i | -1% | -11%
COc1cccc(Nc2ncc3nc(-c4ccccc4)c(=O)n(C4CC4)c3n2)c1 | -10% | -8% | 28% | i | 0% | 1%
CCOC(=O)c1c(C)n(C)c2ccc(OCC(O)CN3C(=O)c4ccccc4S3(=O)=O)cc12 (stereo not drawn) | -5% | 1% | -12% | i | ? | 35%
Oc1ccccc1C(=S)N1CCCCCC1 | -5% | ? | -9% | i | -10% | 25µM*
Cc1ccc2c(c1)NCCO2 | -7% | -15% | -20% | i | 1% | 32µM*
SMILES | Pol III holo inh | ALOX15 inhib | Hsp90 Hop PPI | TsaE inh | ERK AVP block | Tau filament bind
Cc1ccc2nc(CSc3nnc(-c4ccco4)o3)cc(=O)n2c1 | 20µM* | -27% | -4% | i | ? | 7%
c1nc(N2CCCCCC2)c2[nH]cnc2n1 | 4% | 5% | -5% | i | . | ?
Cc1ccc2cccc(S(=O)(=O)Nc3ccc4c(c3)OCO4)c2n1 | -12% | -20% | ? | i | 0% | 7.9µM*
CN1CCc2nc(NC(=O)c3cccc(S(=O)(=O)N4CCc5ccccc54)c3)sc2C1 | 7% | 16µM* | -14% | ? | 3% | 213%
COc1ccc(-c2ccc(-c3noc(C(C)C)n3)c(OC)n2)cc1 | 26% | -9% | ? | i | 33% | 39%
CCC(c1nnnn1Cc1ccc2c(c1)OCO2)N1CCN(c2ccc(OC)cc2)CC1 (stereo not drawn) | 4% | -17% | -15% | i | -26% | -27%
Cc1ccc(-c2[nH]nc3c2C(c2cccnc2)C(C#N)=C(N)O3)cc1 (stereo not drawn) | 0% | -12% | -4% | i | 13µM* | -8%
c1ccc(CCc2nn3c(Cc4ccccc4)nnc3s2)cc1 | -2% | -2% | 1% | i | -6% | 12%
c1ccc2c(c1)ncn2CCn1cnc2ccccc21 | -2% | 1% | -7% | i | -11% | 3%
N/N=C1/c2ccccc2N[C@H]1OC(=O)Nc1ccccc1 | ? | 1%[11.4 µM] | -8%[11 µM] | i | -16%[11.5 µM] | 3.2µM*
Cc1ccnc(Nc2nc(-c3c(C)nc4sccn34)cs2)c1 | -2% | -20% | -15% | i | 25µM* | -26%
CC(C)=CCCC(C)N(C=O)C(C)CCC=C(C)C (stereo not drawn) | -4% | 7.9µM* | 1% | i | 17% | -3%
c1ccc2cc(-c3cc(-c4cc(-c5ccc6ccccc6c5)on4)no3)ccc2c1 | -1%[11.4 µM] | -16%[11.4 µM] | -2%[11 µM] | i | -26%[11.5 µM] | 12%[11.4 µM]
COc1ccccc1CNc1ncnc2ccc(-c3ccccc3OC)cc12 | 10% | -13% | -6% | i | 20µM* | 397%
CN(Cc1ccccc1)c1nc2c(c(=O)[nH]c(=O)n2C)n1CCOc1ccccc1 | 0% | ? | ? | i | 13µM* | -7%
N=c1c(S(=O)(=O)c2ccccc2)cc2c(=O)n3ccccc3nc2n1CC1CCCO1 (stereo not drawn) | -4% | -16% | 2% | i | 22% | 18%
O=C(NCc1ccco1)C1CC(=O)N(c2ccc(O)cc2)C1 (stereo not drawn) | -2% | -3% | -4% | i | -13% | 10%
O=C(NCCSc1c[nH]c2ccccc12)c1ccc(Br)o1 | -4% | 25µM* | -6% | i | . | 1%

Screening results as filed in PubChem.
